Assay in all cases: NCI-60 one-dose screen, 48 h (100 = growth as untreated, 0 = no growth, -100 = all killed)
One assay relates to K-562 leukemia. To be noted: 10 µM unless noted.
The subject of another assay is MALME-3M melanoma. To be noted: 10 µM unless noted.
For the next assay, the system named is MDA-MB-231 breast. To be noted: 10 µM unless noted.
A further assay concerns RXF 393 renal. To be noted: 10 µM unless noted.
The next assay has as its system SF-268 CNS. To be noted: 10 µM unless noted.
The next assay has as its system SF-295 CNS. To be noted: 10 µM unless noted.
Another assay has as its system SF-539 CNS. To be noted: 10 µM unless noted.
For the next assay, the system named is UACC-257 melanoma. To be noted: 10 µM unless noted.
For another assay, the system named is M14 melanoma. To be noted: 10 µM unless noted.
In the next assay the test system is HCT-15 colon. To be noted: 10 µM unless noted.
Another assay has as its system HT29 colon. To be noted: 10 µM unless noted.
The subject of a further assay is SNB-75 CNS. To be noted: 10 µM unless noted.
The next assay relates to SNB-19 CNS. To be noted: 10 µM unless noted.
The subject of another assay is U251 CNS. To be noted: 10 µM unless noted.
In a further assay the test system is PC-3 prostate. To be noted: 10 µM unless noted.
Another assay concerns SK-MEL-5 melanoma. To be noted: 10 µM unless noted.
Another assay deals with UACC-62 melanoma. To be noted: 10 µM unless noted.
In a further assay the test system is LOX IMVI melanoma. To be noted: 10 µM unless noted.
A further assay concerns SK-MEL-2 melanoma. To be noted: 10 µM unless noted.
The next assay relates to SK-MEL-28 melanoma. To be noted: 10 µM.

This is part of a sample that, as a whole, favours compounds with a hit. Of some 83,000 tested, about 20% had one in any assay.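 The endpoint reported here, percent growth, reads 100 for growth as untreated, 0 for no net growth and -100 for all cells dead.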 A number with no mark means an inactive call. Calls of active or inactive are those of the source. Rule for the calls: active = growth percent below 10; inactive = the rest.

Regarding `COc1cc(C2C3=C(COC3=O)N(CCO)c3cc4c(cc32)CCC4)cc(OC)c1O` (stereo not drawn), the growth in the assay on K-562 leukemia was 14.7%; with MALME-3M melanoma it was 54.7%; in the assay with MDA-MB-231 breast, 18%; in the assay with RXF 393 renal, -35.8% (active); with SF-268 CNS, 43.6%; in the assay on SF-295 CNS, -2.29% (active). The growth in the assay on SF-539 CNS is -22.6% (active); in the assay on UACC-257 melanoma, 36.2%; in the assay on M14 melanoma it was 1.16% (active); with HCT-15 colon, 17.9%; in the assay with HT29 colon, 0.722% (active); in the assay on SNB-75 CNS, 3.02% (active). Further, the growth with SNB-19 CNS was 31.2%; in the assay on U251 CNS it was 15.3%; in the assay with PC-3 prostate, 31.7%; in the assay on SK-MEL-5 melanoma, 11.8%; in the assay with UACC-62 melanoma, 39.8%; in the assay with LOX IMVI melanoma it was 28.2%. The growth in the assay with SK-MEL-2 melanoma was 89%.

Regarding `CCOC(=O)c1ccc2[nH]c(-c3ccccc3)cc(=O)c2c1`, the growth is 97.2% in the assay on K-562 leukemia; 104% with MALME-3M melanoma; 94.5% in the assay on MDA-MB-231 breast; 103% in the assay with RXF 393 renal; 103% in the assay on SF-268 CNS; 106% in the assay with SF-295 CNS. In addition, the growth in the assay on SF-539 CNS is 97.2%; in the assay with UACC-257 melanoma, 98.7%; in the assay on M14 melanoma it was 98.9%; with HCT-15 colon, 92.8%; with HT29 colon, 103%; in the assay on SNB-75 CNS, 72.3%. Besides, the growth is 94.9% in the assay on SNB-19 CNS; 97.2% in the assay with U251 CNS; 89.1% in the assay on PC-3 prostate; 103% in the assay on SK-MEL-5 melanoma; 101% with UACC-62 melanoma; 98.2% with LOX IMVI melanoma. The growth was 109% in the assay with SK-MEL-28 melanoma and 105% in the assay with SK-MEL-2 melanoma.

As for `O=S1(=O)N(Cc2ccccc2)[C@@H](Cc2ccccc2)C2O[C@H]2[C@H](Cc2ccccc2)N1Cc1ccccc1` (stereo partly drawn), the growth in the assay with K-562 leukemia was 23.4%; with MALME-3M melanoma, 67.8%; in the assay on MDA-MB-231 breast, 24.2%; in the assay with RXF 393 renal, 45.2%; with SF-268 CNS it was 57.8%; in the assay on SF-295 CNS, 38%. Further, the growth in the assay on SF-539 CNS was 38.6%; in the assay with UACC-257 melanoma, 39.1%; with M14 melanoma, 72.6%; with HCT-15 colon, 26.1%; with HT29 colon, 46.7%; with SNB-75 CNS, 46.3%. Moreover, the growth was 44.9% in the assay on SNB-19 CNS; 41.5% in the assay on U251 CNS; 42% in the assay with PC-3 prostate; 28.3% in the assay on SK-MEL-5 melanoma; 40.8% with UACC-62 melanoma; 19.6% in the assay on LOX IMVI melanoma. In the assay with SK-MEL-2 melanoma, the growth is 84.1%.

With `CN1CCN(Cc2ccc(C(=O)Nc3cncc(C#Cc4cnc(N)c5ccccc45)c3)cc2C(F)(F)F)CC1`, the growth was -46% (active) in the assay with K-562 leukemia; -86.9% (active) in the assay on MALME-3M melanoma; -82.2% (active) in the assay with MDA-MB-231 breast; -81.5% (active) in the assay with RXF 393 renal; -69.5% (active) in the assay with SF-268 CNS; -82.7% (active) in the assay with SF-295 CNS. Further, the growth was -95.9% (active) in the assay with SF-539 CNS; -75% (active) in the assay on UACC-257 melanoma; -85.2% (active) in the assay on M14 melanoma; -37.6% (active) in the assay with HCT-15 colon; -53.2% (active) in the assay on HT29 colon; -96.4% (active) in the assay on SNB-75 CNS. The growth in the assay with SNB-19 CNS was -47.5% (active); with U251 CNS, -70.5% (active); in the assay with PC-3 prostate it was -18.8% (active); in the assay with SK-MEL-5 melanoma it was -94.6% (active); with UACC-62 melanoma, 42.7%; with LOX IMVI melanoma, -92.4% (active). For the same compound, the values for the growth in the assay on SK-MEL-28 melanoma and with SK-MEL-2 melanoma were -85.5% (active) and -53.9% (active), respectively.

In the case of `O=C(/C=C/c1ccc(C(F)(F)F)cc1)c1ccc(Nc2nc(NCCO)nc(Nc3ccc(Cl)cc3)n2)cc1`, the growth in the assay with K-562 leukemia was 12.5%; with MALME-3M melanoma, 96.3%; in the assay with MDA-MB-231 breast, 59.3%; in the assay with RXF 393 renal, 42.8%; in the assay with SF-268 CNS it was 50.6%; in the assay with SF-295 CNS, 79.6%. The growth in the assay on SF-539 CNS was 51.3%; in the assay with UACC-257 melanoma, 92.1%; with M14 melanoma, 54.7%; with HCT-15 colon, 6.59% (active); with HT29 colon, 5.76% (active); with SNB-75 CNS it was 37.4%. The growth in the assay on SNB-19 CNS is 76%; with U251 CNS, -41.8% (active); in the assay on PC-3 prostate, 32.9%; in the assay with SK-MEL-5 melanoma, 84.7%; with UACC-62 melanoma, 62.4%; with LOX IMVI melanoma, 0.53% (active). Further, the growth in the assay on SK-MEL-28 melanoma was 73%; with SK-MEL-2 melanoma, 99.9%.

As for `CCC(C)(C)C(=O)O[C@H]1C[C@@H](C)C=C2C=C[C@H](C)[C@H](CC[C@@H]3CC=CC(=O)O3)[C@H]21`, the growth is 32.8% in the assay on K-562 leukemia; 94.1% with MALME-3M melanoma; 96.9% in the assay on MDA-MB-231 breast; 41.3% in the assay with RXF 393 renal; 85.7% with SF-268 CNS; 97.5% in the assay on SF-295 CNS. Besides, the growth with SF-539 CNS is 96.1%; in the assay on UACC-257 melanoma, 60.4%; in the assay with M14 melanoma it was 61.3%; in the assay with HCT-15 colon it was 63.9%; in the assay with HT29 colon, 44.5%; in the assay on SNB-75 CNS, 80.4%. In addition, the growth is 84% in the assay on SNB-19 CNS; 82.2% with U251 CNS; 49.1% with PC-3 prostate; 71% in the assay on SK-MEL-5 melanoma; 72.5% in the assay on UACC-62 melanoma; -47.4% (active) in the assay on LOX IMVI melanoma. In addition, the results for the growth in the assay with SK-MEL-28 melanoma and in the assay on SK-MEL-2 melanoma were 79.2% and 86.1%, respectively.

Regarding `COc1ccc(-c2nc(N3CCN(C(=O)C4CCCCC4)CC3)c3c4c(sc3n2)CCCC4)cc1`, the growth with K-562 leukemia was 0.112% (active); in the assay with MALME-3M melanoma, -56.2% (active); in the assay with MDA-MB-231 breast it was 36.9%; with RXF 393 renal it was -59.3% (active); in the assay with SF-268 CNS, 20.3%; with SF-295 CNS, -82% (active). Besides, the growth with SF-539 CNS was -1.73% (active); in the assay with UACC-257 melanoma it was 63.5%; in the assay with M14 melanoma, 29.9%; in the assay on HCT-15 colon it was 49.2%; with HT29 colon, -49.9% (active); in the assay on SNB-75 CNS, -66.3% (active). Moreover, the growth in the assay with SNB-19 CNS is 69.8%; in the assay on U251 CNS, -78.6% (active); in the assay with PC-3 prostate it was -28.7% (active); in the assay on SK-MEL-5 melanoma, 36.5%; with UACC-62 melanoma, 44.1%; in the assay with LOX IMVI melanoma it was 5.28% (active). In addition, the growth in the assay on SK-MEL-28 melanoma is -24.2% (active); with SK-MEL-2 melanoma, 24.7%.

Consider `O=c1[nH]nnc2c1ncn2C1OC(CO)C(O)C1O` (stereo not drawn), for which the growth in the assay on K-562 leukemia is 31.5%; with MALME-3M melanoma it was 57.5%; in the assay on MDA-MB-231 breast it was 55.2%; in the assay on RXF 393 renal, 80.7%; in the assay on SF-268 CNS, 67.6%; in the assay on SF-295 CNS, 20.2%. The growth in the assay on SF-539 CNS is 67.2%; in the assay on UACC-257 melanoma, 65.2%; in the assay on M14 melanoma, 36.2%; in the assay on HCT-15 colon, 66.5%; with HT29 colon, 50.4%; in the assay on SNB-75 CNS, 44.8%. Besides, the growth in the assay on SNB-19 CNS was 105%; in the assay on U251 CNS it was 97.7%; in the assay on PC-3 prostate it was 50.6%; with SK-MEL-5 melanoma, 91.8%; in the assay on UACC-62 melanoma, 58%; in the assay with LOX IMVI melanoma, 22.6%. The results for the growth in the assay with SK-MEL-28 melanoma and in the assay with SK-MEL-2 melanoma were 102% and 6% (active), respectively.

The record behind these values is PubChem BioAssay (NCI).
